Test system: Plasmodium falciparum
Experiment: GSK_TCMDC: Inhibition of Plasmodium falciparum 3D7 in whole red blood cells, using parasite LDH activity as an index of growth. Test compounds present at 2uM
Assay type: functional

Row | SMILES | Inhibition
1 | COc1ccc(NC(=O)[C@H](CC(C)C)Nc2cc(C)nc(NCc3ccccc3C)n2)cc1.O=C(O)C(F)(F)F | 100%
2 | COc1ccccc1C(C)NCC(=O)Nc1cccc(C(=O)Nc2cccc(C(F)(F)F)c2)c1 (centres undefined) | 91%
3 | CN1CCOc2ccc(Nc3nnc(-c4cccc(-c5cccnc5)c4)o3)cc2C1 | 100%
4 | Cc1cc2c(NC(=O)NC3CCN(Cc4ccc(Cl)c(Cl)c4)CC3)cccc2cn1.Cl | 100%
5 | O=C(N1CCN(c2ccc(C(F)(F)F)cc2[N+](=O)[O-])CC1)C(Cl)(Cl)Cl | 100%
6 | COc1ccc(OC)c2c1CC1NCC2c2c(OC)ccc(OC)c21.Cl (centres undefined) | 99%
7 | CCN(CC)/C(=N/C(=N)Nc1ccc(Cl)cc1)NCCCCCCCCN/C(=N\C(=N)Nc1ccc(Cl)cc1)N(CC)CC | 99%
8 | Cc1ccccc1CN1CCCN(Cc2ccc(C(=O)Nc3ccc(C(C)(C)C)cc3)cc2)CC1.O=C(O)C(F)(F)F | 89%
9 | O=C(Nc1ccc(-c2csc3nccn23)cc1)c1ccc(Cl)cc1 | 100%
10 | Cc1ccc(NC(=O)c2cc(Br)cc(N3CCC(N(C)C)CC3)c2)cc1F.O=C(O)C(F)(F)F | 100%
11 | COc1cc(Nc2nc(N)c3cc(OC)c(OC)cc3n2)cc(OC)c1.Cl | 100%
12 | Cc1cccc2nc(-c3ccc(-c4ccc(CN5CC(C)OC(C)C5)cc4)cc3)[nH]c12.O=C(O)C(F)(F)F (centres undefined) | 97%
13 | O=C(NCc1ccc(Cl)cc1)c1ccc(CN2CCCN(CC3CCCCC3)CC2)cc1.O=C(O)C(F)(F)F | 84%
14 | CCCNC(=O)c1cncc(-c2ccc(CNCCCc3ccccc3)cc2)c1.O=C(O)C(F)(F)F | 100%
15 | O=C(Nc1ccc([N+](=O)[O-])cc1)Nc1cc(OCC(F)(F)F)cc(OCC(F)(F)F)c1 | 100%
16 | CN1CCN(CCCN(Cc2csc(-c3ccc(CNCc4ccccc4)cc3)n2)S(=O)(=O)c2ccccc2Cl)CC1.O=C(O)C(F)(F)F | 93%
17 | O=C(CCc1c[nH]cn1)Nc1cccc(-c2ccc(-c3nc4ccccc4[nH]3)s2)c1 | 92%
18 | COc1ccc(C2C(C(=O)OC3CCCCC3)=C(C)NC3=C2C(=O)CCC3)cc1Br (centres undefined) | 95%
19 | COc1ccc(CN(C)Cc2ccc(NC(=O)c3cccc4c(=O)c5cccc(C)c5[nH]c34)cc2)cc1OC | 92%
20 | CN1CCC(N(Cc2ccc(-c3cnc(NCc4ccccc4)nc3)cc2)S(=O)(=O)c2ccccc2)CC1.O=C(O)C(F)(F)F | 100%

Row | SMILES | Inhibition
21 | O=C(/C=C/c1ccc(Cl)c(Cl)c1)NCCCCCN1CCCC(CNC(=O)Nc2ccc(Oc3ccccc3)cc2)C1 (centres undefined) | 99%
22 | C=CCC(C(=O)Nc1ccnc2ccc(OC)cc12)C1CCN(CCCCCCC)CC1 (centres undefined) | 86%
23 | Cn1cccc1CCNCc1ccc(-c2cccc(-c3nc4cc(F)ccc4[nH]3)c2)cc1.O=C(O)C(F)(F)F | 93%
24 | O=C(NCCCCCN1CCC(c2c[nH]c3ccccc23)CC1)Nc1ccc(Cl)cc1Cl | 99%
25 | CC1CN(c2cnn(Cc3ccc(NC(=O)Nc4cccc(C(F)(F)F)c4)cc3)c(=O)c2Cl)CC(C)N1.O=C(O)C(F)(F)F (centres undefined) | 86%
26 | Cc1ccc(Nc2ccnc3ccc(C(F)(F)F)cc23)cc1O.O=C(O)C(F)(F)F | 100%
27 | O=C(NC1CCN(CCN2CCC(c3ccccc3C(F)(F)F)CC2)CC1)c1ccc(-c2ccc(Cl)cc2)cc1 | 100%
28 | Cc1cc(N[C@@H](Cc2ccccc2)C(=O)NCCOc2ccccc2)nc(NCCOc2ccccc2)n1.O=C(O)C(F)(F)F | 98%
29 | O=C(O)C(F)(F)F.c1cc(CN2CCN(c3ccncc3)CC2)cc(-c2cccc(-c3nc4ccccc4[nH]3)c2)c1 | 100%
30 | CCNCc1cccc(-c2ccc3ccnc(N)c3c2)c1 | 100%
31 | O=C(/C=C/c1ccc(Cl)c(Cl)c1)NCCCCCN1CCCC(c2c[nH]c3ccccc23)C1 (centres undefined) | 99%
32 | Cc1csc(NC(=O)c2cn(-c3ccccc3)nc2-c2cccs2)n1 | 95%
33 | Cl.Nc1nc(N)c2c(ccc3c2ccn3CCCC2CCCNC2)n1 (centres undefined) | 98%
34 | Cc1noc(C)c1-c1cccc(CNCc2cccc(-c3ccc(-c4nc5cc(C(F)(F)F)ccc5[nH]4)s3)c2)c1.O=C(O)C(F)(F)F | 100%
35 | CCOC(=O)c1ccc(NC(=O)NNC(=O)c2ccc(CCN3CCC(c4nc(COCC(F)(F)F)c(-c5ccc(F)cc5)o4)CC3)cc2)cc1 | 100%
36 | NCCCNc1nc(Nc2ccc(C(F)(F)F)cc2F)c2c(=O)[nH]ccc2n1.O=C(O)C(F)(F)F | 95%
37 | COc1cccc(C(=O)NC(C=Cc2ccccc2)c2cc(Cl)c3cccnc3c2O)c1 (centres undefined) | 95%
38 | COc1ccc2nccc([C@@H](O)CN3CCC(NCc4cc5cc(C)ccc5s4)CC3)c2c1.O=C(O)C(=O)O | 92%
39 | CN1CCC(C(=O)N(Cc2ccc(-c3ccc(CNCCc4ccc(S(C)(=O)=O)cc4)cn3)cc2)Cc2cccc(F)c2)CC1.O=C(O)C(F)(F)F | 98%

— ChEMBL document CHEMBL1157539, “Thousands of chemical starting points for antimalarial lead identification” (Nature, 2010)
